Hits are enriched below; roughly 19% of the tested compounds scored in any of these assays.
Shiga inhibitor: blocks Shiga toxin action in Vero cells | inhibition, % at 38.7 µM | AID 2315 | Vero cells, Shiga toxin protein synthesis inhibition reporter | actives 9.2% (n = 290,000); in the data active means inhibition mostly above about 28%, no sharp cut-off; inactive means mostly below about 43%; further: 0% is about no effect
Cycloheximide cs: counter-screen for Shiga toxin inhibitors: cycloheximide protein synthesis inhibition | cell reporter, cycloheximide protein synthesis inhibition counterscreen | max response, % | actives 12% (n = 300,000) | AID 2314; in the data active means max response mostly above about 13%, no sharp cut-off; inactive means mostly below about 14%; further: read at 38.3 µM for the half of the compounds with a filed dose; 0% is about no effect
Lassa entry inh: Lassa virus entry inhibition; Lassa virus pseudotype entry inhibition, cell reporter; Potency, µM (top dose mostly 37.9 µM), inactives show at the top dose activity change, negative = inhibition, actives largely listed as inhibitors; actives 1.2% (n = 300,000); AID 540256; calls by dose curve; tested in HEK293 cells; further: potency means the concentration at half of the fitted maximal effect; on the % scale 0 is the no-effect control and ±100 the full control effect; nearly all actives have a fitted effect of over 50% in size
MARV entry inh: blocks Marburg virus binding to or entry into cells; AID 540276; Marburg virus pseudotyped entry inhibition, cell reporter; actives 1.8% (n = 300,000); Potency, µM (titrated, usually from 37.8 µM), inactives show at the top dose activity change, negative = inhibition, actives largely listed as inhibitors; calls by dose curve; tested in HEK293 cells; further: potency means the concentration at half of the fitted maximal effect; on the % scale 0 is the no-effect control and ±100 the full control effect
Pf growth 96h: P. falciparum growth inhibition at 96 hours; P. falciparum luciferase reporter growth, 96 h; Potency, µM (top dose mostly 28.7 µM), for inactives: at the top dose activity change, negative = inhibition, hits mostly inhibitors; actives 6.9% (n = 320,000); AID 504834; further: potency means the concentration at half of the fitted maximal effect; on the % scale 0 is the no-effect control and ±100 the full control effect
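Two parasite generations (96 h, 37 C, 5% CO2) of compound exposure in infected erythrocytes (0.05% parasitemia, 2% hematocrit). Luciferase-reporter P. falciparum; decreased luminescence indicates inhibited growth, aimed at apicoplast-acting delayed death.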
Pf growth 48h: inhibits P. falciparum growth in the first generation, 48 h; P. falciparum luciferase growth in erythrocytes, 48 h; actives 5.9% (n = 310,000); AID 504832; Potency, µM (titrated, usually from 28.7 µM), for the others: at the top dose activity change, negative = inhibition, usual class: inhibitors; further: potency means the concentration at half of the fitted maximal effect; on the % scale 0 is the no-effect control and ±100 the full control effect
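Luciferase-expressing parasites in RBCs, 2% Hct / 0.1% parasitemia final; RPMI 1640 + 0.5% Albumax; 37 C, 5% CO2, one generation; luminescence read-out, lower signal = inhibition.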
* marks the source's active call; other numbers are inactive results; ? = inconclusive; / = no result shown; [ ] = another dose, or the depositor's remark. Unless noted, the call rests on the fitted dose curve; in most records, active means well fitted inhibition curve with a large enough effect; inconclusive means small, poorly fitted or top-dose-only effect, or another doubt; inactive means no such curve, though single readings can be large or run the other way.

SMILES	Shiga inhibitor	Cycloheximide cs	Lassa entry inh	MARV entry inh	Pf growth 96h	Pf growth 48h
Cc1ccc(C)c(SCC(=O)c2ccc[nH]2)c1	56*	42*	/	/	21%	22%
COc1cc2c(cc1OC)C(C)N(Cc1ccc3c(c1)OCO3)CC2 (centres undefined)	1	1	/	/	83%	58%
O=C(NC1=NCCS1)c1ccc(-c2ccc(Cl)cc2)o1	77*	56*	?	-2%	?	/
CCOc1ccc(CCNC(=O)c2ccc(N3CCCC3=O)cc2)cc1OCC	46	-2	-3%	-1%	?	-14%
OCC1(Cc2ccccc2)CCCN(Cc2cn[nH]c2-c2ccccc2)C1 (centres undefined)	22	1	-13%	?	?	-10%
Cc1cccc(NC(=O)c2cc3c(=O)n4cccc(C)c4nc3s2)c1C	/	/	-8%[46.1 µM]	?	/	/
COc1ccc(N(C(=O)c2cnccn2)C(C(=O)NCc2ccccc2)c2ccc(O)cc2)cc1 (centres undefined)	75*	28*	/	0%[46.1 µM]	19%	53%
COc1ccc(N(C(=O)CNC(=O)c2ccco2)C(C(=O)NCC2CCCO2)c2ccccc2)cc1OC (centres undefined)	-3	-4	20%	14%[46.1 µM]	-6%	0%
O=C(C1CC1)N1CCN(c2nc3ccccc3s2)CC1	132*	33*	10%	14%	1%[5.75 µM]	220%
COc1ccccc1N1CCN(c2cc(C)nc3c(-c4ccc(Cl)cc4)c(C)nn23)CC1	/	/	23%[46.1 µM]	/	/	/
O=C(CNC(=O)c1ccc2c(c1)OCCO2)N=Nc1c(O)[nH]c2ccccc12	2	2	/	/	21%	-3%
COC(=O)c1cc2c(ccn2-c2ccc(F)cc2)n1Cc1ccc(OC)cc1	54*	47*	-3%	2%	?	?
COc1ccc(OCc2cc(C(=O)N3CCC(OC)CC3)no2)c2ccccc12	126*	41*	-6%	?	-36%	-9%
COCCN1C(=O)/C(=C/c2ccc(Oc3ccc([N+](=O)[O-])cn3)c(OC)c2)SC1=Nc1ccccc1	6	-2	?	1%	1.5µM*	-16%
Cc1sc2ncnc(Sc3ccccc3C(=O)O)c2c1C	1	-2	-3%	14%[46.1 µM]	-1%	-2%
Cc1ccc(-c2nnc(SCC(N)=O)n2C)cc1	-24	3	?	13%[46.1 µM]	?	19%
CC(=O)/C=C\c1cn(-c2ncc(C(F)(F)F)cc2Cl)c2ccccc12	11	-3	?	?	10µM*	?
COc1ccc(NCc2nc3ccccc3n2CCOc2ccccc2)cc1	84*	47*	?	?	42%	-6%
Cc1ccc([N+](=O)[O-])cc1NC(=S)NC(=O)c1ccco1	9	-2	-13%	3%	13%	22%
CCc1ccc(CN2CCC(n3nccc3NC(=O)c3ccccc3Cl)CC2)cc1	-30	-3	?	?	?	-16%
O=C(c1ccc(F)cc1)c1ccc(-c2ccc(F)cc2)nc1	48	14*	/	/	58%	25%
Cc1cc2oc(=O)c(CC(=O)NCCCN(C)C)c(C)c2c2occ(C(C)(C)C)c12	17	-6	?	?	1.9µM*	2.6µM*
COc1ccc(C(=O)n2nc(-c3ccc(Cl)cc3)nc2NCc2ccco2)cc1	/	/	13%[46.1 µM]	6%[46.1 µM]	/	/
O=C(NCCN1CCCCC1)c1ccc(Cn2c(SCc3cccc(F)c3)nc3cccnc32)cc1	/	/	/	4.5µM*	/	/
Cc1cccc(NC(=O)N2CCCC(CNC(=O)c3ccccc3Cl)C2)c1C (centres undefined)	23	7	/	/	?	3%
Cc1nc2cc(N3CCCCC3)c(NC(=O)c3ccncc3)cc2c(=O)n1Cc1ccc(Cl)cc1	16	-2	/	/	?	/
Cn1c(C(=O)Nc2cccc(Cl)c2)cc2c(=O)n(C)c3ccccc3c21	/	/	4%[46.1 µM]	6%[46.1 µM]	/	/
Cc1ccccc1Cn1nc(C)c(NC(=O)c2cc(-c3ccco3)on2)c1C	22	-1	/	/	11%	?
COc1cccc(NC(=O)CSc2nn3c(=O)c(C)nnc3s2)c1	-9	-3	24%[46.1 µM]	-4%[46.1 µM]	9.3µM*	?
